The list shows a part of the results. Active and inactive are the calls of the source. Calls follow the shape of the dose curve; as a rule, active = well fitted curve in the direction sought with a large enough effect; inconclusive = small, poorly fitted or top-dose-only effect, or another doubt; inactive = no such curve, though single readings can be large or run the other way.

The assay is described as follows: Inhibitors of DNA Polymerase Beta: Hit Validation in Klenow Fragment Assay. Conditions: Klenow exo- polymerase counter-screen, fluorescent DNA substrate; series mostly up to 57.1 µM. The text has this:
The base excision repair system in human cells is a target for therapeutic modulation of the response to irradiation treatment and DNA-damaging drugs. A key enzyme in this system is the bi-functional DNA polymerase known as DNA polymerase beta (pol b). […] Using an integrated approach involving discovery of small molecule probes for pol b via qHTS and validation by crystallography and kinetics along with cell-based validation experiments, we will test the hypothesis that base excision repair can be strategically modulated in human cells by targeting pol b. Thus, we anticipate the pol b-specific probes emerging from this research will serve as starting points in the development of clinical agents for use in down regulation of DNA base excision repair during therapeutic interventions against cancer. After the completion of the qHTS against the Molecular Libraries Small Molecular Repository (MLSMR), cherry picked compounds were re-affirmed in the primary qHTS pol beta assay and further characterized in several follow-up assays. An E. coli Klenow exo- fragment assay was used as a counter screen assay. The Klenow exo- fragment is a large protein fragment of DNA polymerase which lack exonuclease activity. Measuring compounds activity against the Klenow exo- fragment helps identifying promiscuous compounds. […] NIH Chemical Genomics Center [NCGC] NIH Molecular Libraries Probe Centers Network [MLPCN] MLPCN Grant: MH090863-01 Assay Submitter (PI): Samuel Wilson, National Institute of Environmental Health Sciences (NIEHS), NIH Assay Submitter (PI): Samuel Wilson, National Institute of Environmental Health Sciences (NIEHS), NIH
A stepwise description of the 1536-well assay is shown as described in primary assay. Three microliters of reagents (buffer in column 3 and 4 as negative control and 5nM Klenow enzyme in columns 1, 2, and 5-48) will be dispensed into 1,536-well black solid-bottomed plate. Compounds (23nl) will be transferred via Kalypsys pin tool equipped with 1536-pin array (10nl slotted pins, V&P Scientific, San Diego, CA). The plates will then be incubated for 15 min at room temperature, and 1 µl substrate of tripartate ds DNA (50nM final concentration) will be added to start the reaction and kinetically read twice at 0 min and 10 min on ViewLux reader.
For the molecule `CCOc1ccccc1/C=c1\sc2nc(-c3ccco3)nn2c1=O`, the outcome was inactive.

Take `COc1cc([C@H](Cc2ccccc2)NC(C)=O)oc(=O)c1`: the molecule was called inactive.

Turning to `Cc1c(CCC(=O)O)c(=O)oc2c(C)c(OCc3ccccc3Cl)ccc12`, the molecule was classed as inactive.

As to `Cc1c(CC(=O)N2CCN(C(=O)C3COc4ccccc4O3)CC2)c(=O)oc2c(O)c(O)ccc12` (stereo not given), the molecule was called inactive.

Consider `COc1ccc(Cc2nnc(NC(=O)Cc3cccs3)s2)cc1`, for which the call was inactive.

`O=C(Nc1ccc(S(=O)(=O)Nc2nccs2)cc1)c1cc(-c2ccncc2)nc2ccccc12`: the molecule was classed as inactive.

`O=C(CN1CCN(S(=O)(=O)c2cc(Cl)ccc2Cl)CC1)c1ccc(O)c(O)c1`: the result was inactive.

As to `O=C(c1cc2c(s1)CCC2)N1CCN(c2ccccc2)CC1`, the result was inactive.

For `Cc1ccc2nc(-c3ccncc3)cc(C(=O)Nc3ccc(OC(F)F)cc3)c2c1`, the call was inactive.

Regarding `Cc1ccc(C(=O)Oc2coc(CSc3nnc(NC(=O)c4cccs4)s3)cc2=O)cc1C`, the call was inactive.

Source of the values: PubChem BioAssay AID540300 (National Center for Advancing Translational Sciences (NCATS), 2011).
